The record followed here is PubChem BioAssay (NCATS).

The structures appear in SMILES notation. Inconclusive results are not listed. Entries that show only a call come without a potency. Active and inactive are the calls of the source. Calls come from the whole dose curve; as a rule, active = well fitted inhibition curve with a large enough effect; inconclusive = small, poorly fitted or top-dose-only effect; inactive = flat fitted curve, though single readings scatter.

The target of this experiment is Calcium and integrin-binding protein 1 (Homo sapiens) (UniProt Q99828). The experiment is described as follows: Primary qHTS for Identification of Calcium Integrin Binding Protein 1 (CIB1) Competitor (AID 1508620). Note: top concentration of the series differs between compounds. The settings on record: CIB1-GST / FITC-alphaIIb peptide fluorescence polarization; series mostly up to 114 µM. Summed up: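 Fluorescence polarization competition: GST-tagged CIB1 (1 uM final) preincubated with compound 15 min at room temperature, then FITC-labelled alphaIIb peptide (100 nM final) added. After 15 min at room temperature, polarization read at Ex 480/Em 540.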
Calcium and integrin-binding protein 1 (Homo sapiens), sequence (Q99828 whole entry, looked up): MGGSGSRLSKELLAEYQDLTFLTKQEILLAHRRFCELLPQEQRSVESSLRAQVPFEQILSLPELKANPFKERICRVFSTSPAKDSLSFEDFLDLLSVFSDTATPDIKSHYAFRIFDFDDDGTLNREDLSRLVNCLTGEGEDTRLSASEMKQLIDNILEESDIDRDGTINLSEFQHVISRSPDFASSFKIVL
Background: Quantitative high-throughput screening tests each substance at several concentrations.
Consider `CC(=O)Nc1sc2c(c1-c1ccc3c(c1)OCCO3)CCNC2`, for which the Potency entry was “inactive”. With `Cc1ccc(OCCn2c(CCNC(=O)c3ccc(Cl)cc3)nc3ccccc32)cc1`, the Potency result is “inactive”. Turning to `COc1ccc(-c2nc3ccccc3c(=O)n2Cc2ccccc2)cc1CNc1ccc(NC(C)=O)cc1`, the Potency entry was “inactive”. For `O=C(NCCc1nc2ccccc2n1CCOc1ccccc1F)C1CCCCC1`, the Potency result is “inactive”. As for `CCOc1ccc(CCNC(=O)c2cc3sccc3n2Cc2ccncc2)cc1OCC`, the entry is “inactive”; as for `O=C(OCC#CCSc1nnc(-c2cccc3ccccc23)o1)c1cccc2[nH]ccc12`, “inactive”. As for `C[C@H](N)C(=O)Nc1cccc(-c2nn3c(=O)cc(N4CCNCC4)nc3s2)c1`, the entry is “inactive”; as for `CC(C)(C)OC(=O)N1CCN(c2ccc(NCc3ncc(-c4ccc(C#N)cc4)o3)cc2)CC1`, “inactive”; as for `C[C@@H]1CN(S(=O)(=O)c2ccc3c(c2)OCCO3)CCN1S(=O)(=O)c1c(F)cccc1F`, “inactive”. With `Cc1ccc(-n2cnc3cc(C(=O)N4CCCCC4)ccc32)cc1`, the Potency entry was “inactive”. With `Cc1ccc(CNc2ncnc3ccc(-c4ccc5c(c4)OCO5)cc23)s1`, the Potency result was “inactive”.

For the molecule `Cc1cc(N(C)S(=O)(=O)c2ccc(NC(=O)Cc3ccc(Cl)c(Cl)c3)cc2)no1`, the Potency result was “inactive”. Consider `COC(=O)c1sc2c(c1-c1nc3ccccc3s1)CCNC2`, for which the Potency entry was “inactive”.

As to `CC(C)Nc1cccc(S(=O)(=O)N2CCCN(S(=O)(=O)c3ccc4c(c3)OCCO4)CC2)c1`, the Potency result was “inactive”.

As for `Cc1ccc(-c2nc(NCC(=O)Nc3cccc(C(=O)O)c3)c3ccccc3n2)cc1`, the Potency entry is “inactive”. As to `O=C(O)c1ccc2c(c1)C(=O)N([C@H](Cc1ccc(F)cc1)C(=O)O)C2=O`, the Potency entry is “inactive”.
